The results in this text go back to PubChem BioAssay AID504329 (Southern Research Specialized Biocontainment Screening …, 2011).

“And” between values parts separate entries of the source, which are not always exact repeats. Identical values can stand only once. About 1,000 (0.29%) of roughly 340,000 compounds were called active. Cut-off read from the data, not from the text of the source: inconclusive = inhibition above about 27% without an active follow-up result; inactive = below that. Not all results are given here. Potency and affinity values are given separately.

The nature of the assay: NS1A inhibition, H1N1 influenza, cell based functional assay (AID 504329). The settings on record: percent inhibition, at 12.5 µM, hits give high values.
`CC(=O)c1ccc(NC(=O)Nc2ccc(Br)cc2C)cc1`: the inhibition (as a rule, the relative decrease from the control value, in per cent) is 1.12% (inactive).

`C=C(C)COc1ccc(-c2[nH]ncc2Oc2ccccc2OC)c(O)c1`: the inhibition was -3.04% (inactive).

In the case of `O=[N+]([O-])c1ccccc1/C=C/C=N/N1CCCCC1`, the inhibition was 4.44% (inactive).

As to `O=[N+]([O-])c1ccccc1/C=N\N1CCN(c2ccccc2)CC1`, the inhibition was 17% (inactive).

For the compound `O=C1c2ccccc2-c2c1cccc2C(=O)N1CCCCCC1`, the inhibition was -0.29% (inactive).

Take `CC1CC(C)CN(C(=O)c2cccc3c2-c2ccccc2C3=O)C1` (configuration not stated): the inhibition was -15% (inactive).

`O=C1c2ccccc2-c2c1cccc2C(=O)N1CCCCC1`: the inhibition was -10.6% (inactive).

As for `CCN(CCN(C)C)C(=O)c1ccc2c(c1NCCO)C(=O)c1ccccc1C2=O`, the inhibition is 12.9% (inactive).

`CCNc1c(C(=O)O)ccc2c1C(=O)c1ccccc1C2=O`: the inhibition is 10.3% (inactive).

With `O=C1c2ccccc2C(=O)c2c1ccc(C(=O)N1CCCCC1)c2NCCO`, the inhibition was 21.2% (inactive).

On to `O=C(O)c1ccc2c(c1Nc1ccccc1)C(=O)c1ccccc1C2=O`, for which the inhibition was 16.9% (inactive).

As to `CC1CCCN(C(=O)CN2C(=O)c3ccccc3C2=O)C1` (configuration not stated), the inhibition is -0.8% (inactive).

For `CCOC(=O)c1sc(C)c2c(=O)n(CCCN3CCOCC3)cnc12`, the inhibition is -0.01% (inactive).

Consider `Cc1cc(C(=O)NCc2cccnc2)n(-c2ccccc2)n1`, for which the inhibition is 24.2% (inactive).

Regarding `CC(C)(C)OC(=O)N[C@H](C(=O)OC(C)(C)C)c1ccc(C(F)(F)F)cc1`, the inhibition was 8.11% (inactive).

Turning to `COC(=O)CNC(=O)Cn1c(=O)n(Cc2ccc(F)cc2)c(=O)c2sccc21`, the inhibition was 0.76% (inactive).

Take `COc1ccc(CCC(=O)NCCS(=O)(=O)N2CCN(c3ccc(OC)cc3)CC2)cc1`: the inhibition was 1.44% (inactive).

In the case of `COC(=O)c1sc2ncccc2c1OCc1cccc(Cl)c1`, the inhibition is 1.6% (inactive).

`Cc1cc(C)cc(OCC(=O)Nc2nonc2NC(=O)COc2cc(C)cc(C)c2)c1`: the inhibition is -4.28% (inactive).

Regarding `Nn1c(SC/C=C/c2ccccc2)nnc1-c1cccnc1`, the inhibition is -6.35% (inactive).

With `Nn1c(SC/C=C/c2ccccc2)nnc1-c1ccncc1`, the inhibition is -1.07% (inactive).

As for `CN(c1ncc(C(F)(F)F)cc1Cl)N1C(=O)c2cccc(N)c2C1=O`, the inhibition is -4.28% (inactive).

On to `COc1ccccc1N1CCN(C(=O)c2sc3ncn(CC(=O)N4CCC(C)CC4)c(=O)c3c2C)CC1`, for which the inhibition is 6.39% (inactive).

On to `CN(Cc1nc(CC2CC2)no1)CC12CC3CC(CC(C3)C1)C2`, for which the inhibition was -6.9% (inactive).

For `O=C(c1ccc(O)cc1)c1ccc(Cl)cc1`, the inhibition is -10.1% (inactive).

Consider `O=C(c1ccc(O)cc1)c1ccc(C(=O)c2ccc(O)cc2)cc1`, for which the inhibition is -19.1% (inactive).

Take `CCOCCCNC(=O)C1c2ccccc2C(=O)N2CCc3ccccc3C12` (configuration not stated): the inhibition was 24.7% (inactive).

As to `COc1ccccc1Nc1ccc(N)cc1`, the inhibition was 10.9% (inactive).

In the case of `Nc1ccccc1Nc1ccccc1`, the inhibition is 18.3% (inactive).

With `CC(=O)Nc1ccc(Nc2ccccc2)cc1`, the inhibition is -4.36% (inactive).

Take `Cc1ccc(Nc2ccccc2)cc1`: the inhibition was 9.38% (inactive).

As for `Cc1ccc(Nc2cccccc2=O)cc1`, the inhibition was -5.45% (inactive).

As to `COc1ccc(Nc2cccccc2=O)cc1`, the inhibition is -2.41% (inactive).

Consider `COc1ccc(Nc2cccc3ccccc23)cc1`, for which the inhibition is -1.24% (inactive).

For `CC(C)Nc1ccccc1`, the inhibition was -4.73% (inactive).

For `CC(CN1CCN(C)CC1)OC(=O)c1cccc(F)c1` (configuration not stated), the inhibition is -2.72% (inactive).

`COc1cc(OC)c(CN2CCC(Cc3ccccc3)CC2)cc1Br`: the inhibition is -20.9% (inactive).

As to `COc1ccc(NC(=O)CSc2nc3[nH]ncc3c(=O)[nH]2)cc1OC`, the inhibition was -0.08% (inactive).

With `COc1cccc(CNc2nc3nc(C)c(Cl)c(C)n3n2)c1`, the inhibition was 0.89% (inactive).

For the compound `CCc1nnc(NC(=O)COC(=O)c2cc(OC)cc(OC)c2)s1`, the inhibition is 1.22% (inactive).

In the case of `CCc1ccc(NC(=O)C2CCN(c3ncnc4c3nc3n4CCCCC3)CC2)cc1`, the inhibition was -5.69% (inactive).

`CCOc1ccc2oc(C(=O)N(Cc3nnc(-c4ccccc4Cl)o3)C3CC3)c(C)c2c1`: the inhibition was -5.39% (inactive).

`CC(C)c1ccc(CNC(=O)CSCC(=O)Nc2ccc3ccccc3c2)cc1`: the inhibition was 1.48% (inactive).

For `CCc1nn(CC(=O)NC2CCN(Cc3ccccc3)CC2)c(=O)c2cc3cc(F)ccc3n12`, the inhibition is 0.23% (inactive).

As to `Cc1cc(C)c(NC(=O)CS(=O)CC(=O)Nc2ccc(-n3cnnn3)c(C)c2)c(C)c1` (configuration not stated), the inhibition was -3.45% (inactive).

For the compound `C/C(=C/c1ccccc1)C(=O)N1CCN(c2ccc(F)cc2)CC1`, the inhibition is -28.5% (inactive).

With `c1ccc(Nc2ccc(Nc3ccccc3)cc2)cc1`, the inhibition is 26.8% (inactive).

Consider `c1ccc(Nc2ccccc2)cc1`, for which the inhibition was -1.53% (inactive).

As for `CC(C)c1nc(SCC(=O)N2CCCCCC2)c2c(=O)n(C)c(=O)n(C)c2n1`, the inhibition is -2.22% (inactive).

As to `COc1ccc(C(CCNCc2ccc(OC(C)C)cc2)c2ccccc2OC)cc1` (configuration not stated), the inhibition is 3.25% (inactive).

`COc1ccc(CNCCC(c2ccc(OC(C)C)cc2)C(C)C)cc1OC` (configuration not stated): the inhibition is 5.92% (inactive).

Regarding `COc1ccc(CNCCC(c2ccc(OC(C)C)cc2)c2ccccc2OC)cc1` (configuration not stated), the inhibition is 13.4% (inactive).

Regarding `COc1ccc(CNCCC(c2ccc(OC)cc2)c2ccccc2OC)cc1` (configuration not stated), the inhibition is -0.73% (inactive).

For `COc1ccccc1C(CCNCc1ccccc1)c1ccc(OC(C)C)cc1` (configuration not stated), the inhibition was 11.1% (inactive).

With `COc1ccc(C(CCNCc2ccc(N(C)C)cc2)c2ccccc2)cc1` (configuration not stated), the inhibition is 25.2% (inactive).

With `O=C(CCc1c[nH]c2ccccc12)NCc1cccc(Cl)c1`, the inhibition was 15.9% (inactive).

With `Cc1cc(=O)oc2cc(OCC(=O)Nc3c(C)n(C)n(-c4ccccc4)c3=O)c(Cl)cc12`, the inhibition is -7.09% (inactive).

With `Cc1cc(=O)oc2cc(OCC(=O)N(C)C3CCS(=O)(=O)C3)c(Cl)cc12` (configuration not stated), the inhibition is -3.85% (inactive).

As for `CN(C)/C=C1/C(=O)NC(=O)N(CCNc2ncc(C(F)(F)F)cc2Cl)C1=O`, the inhibition was -1.37% (inactive).

Turning to `CN(C)C(=O)CCc1ccc2c3c([nH]c2c1)[C@]1(C)[C@@H](C(=O)N2CCCCC2)C[C@H](CC(=O)NCCN2CCOCC2)C(=O)N1CC3`, the inhibition is 8.89% (inactive).

As to `S=C(NCc1cccs1)NCC1CCCO1` (configuration not stated), the inhibition was -5.35% (inactive).

Turning to `Cc1ccc(S(=O)(=O)N(C)CCCC(=O)Nc2cccc3ccccc23)cc1`, the inhibition was 2.47% (inactive).

With `Cc1ccc(S(=O)(=O)N(C)CCCC(=O)Nc2ccc(C)cc2C)cc1`, the inhibition is -2.08% (inactive).

Turning to `Cc1ccc(N=Nc2ccc(O)c3ncccc23)cc1C`, the inhibition was -4.94% (inactive).

For `Cc1ccccc1N=Nc1ccc(O)c2ncccc12`, the inhibition is 11.8% (inactive).

As to `Cc1ccc(N=Nc2ccc(O)c3ncccc23)cc1`, the inhibition is -1.47% (inactive).

In the case of `Oc1ccc(N=Nc2ccccc2C(F)(F)F)c2cccnc12`, the inhibition is 18.7% (inactive).

Turning to `CCOc1ccc(NC(=O)CN(C)C(=O)CSCc2c(C)noc2C)cc1OCC`, the inhibition was -3.36% (inactive).

In the case of `COc1ccc(CC(=O)NNC2=Nc3cccc4cccc2c34)cc1OC`, the inhibition was -25.3% (inactive).

Regarding `O=C1c2ccccc2C(=O)N1CCc1nc2ccccc2c(=O)n1Cc1ccco1`, the inhibition is -1.09% (inactive).

For the compound `O=C(Cc1ccc(N(CCCl)CCCl)cc1)NC(Cc1ccc(Cl)cc1)C(=O)O` (configuration not stated), the inhibition is -4.27% (inactive).

For the compound `CC(C(=O)NCC1(c2ccccc2)CCOCC1)N1CCOCC1` (configuration not stated), the inhibition is -3.8% (inactive).

As for `C=CCN1C=CC(=CC=C(C#N)C#N)C=C1`, the inhibition is 4.22% (inactive).

Regarding `CCCCCCN1C=C/C(=C\C=C(C#N)C#N)c2ccccc21`, the inhibition is 18.4% (inactive).

`CCN(CC)C(=O)c1nn(Cc2ccccc2)c(=O)c2ccccc12`: the inhibition is -5.91% (inactive).

Take `Cc1cc(C(=S)N2CCOCC2)c(C)n1-c1ccc(F)cc1`: the inhibition is 1.72% (inactive).

`Cc1ccc(-n2c(C)cc(C(=S)N3CCOCC3)c2C)cc1C`: the inhibition was 12.2% (inactive).

On to `O=C(NC1(c2ccccc2)CC1)C1CCC(=O)N(Cc2ccc(Cl)cc2)C1` (configuration not stated), for which the inhibition was 8.58% (inactive).

Consider `O=[N+]([O-])c1ccc(N/N=C2\CC3CC=CC23)cc1` (configuration not stated), for which the inhibition is -1.23% (inactive).

Turning to `CC1C/C(=N\Nc2ccc(S(N)(=O)=O)cc2[N+](=O)[O-])CC(C)(C)C1` (configuration not stated), the inhibition was 8.9% (inactive).

As for `O=[N+]([O-])c1ccccc1N/N=C1\CC2CC=CC12` (configuration not stated), the inhibition is 21.6% (inactive).

For `CC1CCC/C(=N/Nc2ccc([N+](=O)[O-])cc2[N+](=O)[O-])C1` (configuration not stated), the inhibition is 10.6% (inactive).

With `O=C(CN1CCN(S(=O)(=O)c2ccc(Br)cc2)CC1)N/N=C/c1cc([N+](=O)[O-])ccc1Cl`, the inhibition was -0.7% (inactive).

As to `O=C(Oc1cccc(F)c1)c1ccc2c(=O)n3c(nc2c1)CCC3`, the inhibition was 3.05% (inactive).

For `N#CCO/N=C/C(=O)Nc1ccc(F)cc1F`, the inhibition was -11.8% (inactive).

Consider `CCOC(=O)C1=C(C)Nc2ncnn2C1c1ccc(N(C)C)cc1` (configuration not stated), for which the inhibition was 6.88% (inactive) and -12.7% (inactive).

Turning to `O=C(O)c1ccc(Nc2nc(-c3ccccc3)nc3ccccc23)cc1`, the inhibition was -15.2% (inactive).

Regarding `Cc1ccc2nc(-c3ccc(NC(=O)COC(=O)c4ccco4)cc3)sc2c1`, the inhibition is -4.32% (inactive).

As for `COc1ccc(N(CC(=O)NC2CCCCC2)S(=O)(=O)c2cccnc2)cc1`, the inhibition is -1.53% (inactive).

Regarding `CC(C)n1cnnc1SCC(=O)NC(=O)c1ccccc1`, the inhibition is -13.7% (inactive).

Turning to `O=C(CSc1nc(=O)n(CCCN2CCOCC2)c2c1CCC2)Nc1ccc(F)cc1F`, the inhibition was 0.02% (inactive).

In the case of `CCOC(=O)c1cnc(Cc2ccccc2)[nH]c1=O`, the inhibition was -2.72% (inactive).

`CCOC(=O)c1cnc(N2CCN(c3ccccc3)CC2)[nH]c1=O`: the inhibition was -0.51% (inactive).

As for `O=C(c1cccc(N2C(=O)C3C4C=CC(C4)C3C2=O)c1)N1CCN(c2ccc(F)cc2)CC1` (configuration not stated), the inhibition is -2.51% (inactive).

Consider `COC(=O)c1ccc(NC(=S)N2CCC(C(N)=O)CC2)cc1`, for which the inhibition was -11.5% (inactive).

Take `O=C(O)c1ccccc1C(=O)O`: the inhibition is 3.33% (inactive).

As for `O=C(O)c1ccccc1P(=O)(c1ccccc1)c1ccccc1`, the inhibition was 7.4% (inactive).
